Measurements from PubChem BioAssay (NCI).
Compounds without any hit were thinned out: in the full panel of roughly 83,000, 20% have a hit.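 Negative percent growth values reflect cell death: -40 means 40% of the cells present at the start died, and -100 means all died.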 A number with no mark means an inactive call. Activity calls are given as the source filed them. The calls were made as follows: active = growth percent below 10; inactive = the rest.

How the values were obtained:
Experiment in all cases: NCI-60 one-dose screen, 48 h (100 = growth as untreated, 0 = no growth, -100 = all killed)
Settings in all cases: 10 µM
786-0 renal = system: 786-0 renal
MALME-3M melanoma = system: MALME-3M melanoma
MDA-MB-231 breast = system: MDA-MB-231 breast
SF-268 CNS = system: SF-268 CNS
SF-295 CNS = system: SF-295 CNS
UACC-257 melanoma = system: UACC-257 melanoma
SK-MEL-28 melanoma = system: SK-MEL-28 melanoma
EKVX NSCLC = system: EKVX NSCLC
UO-31 renal = system: UO-31 renal
TK-10 renal = system: TK-10 renal
ACHN renal = system: ACHN renal
CAKI-1 renal = system: CAKI-1 renal
A498 renal = system: A498 renal
OVCAR-8 ovarian = system: OVCAR-8 ovarian
OVCAR-5 ovarian = system: OVCAR-5 ovarian
OVCAR-3 ovarian = system: OVCAR-3 ovarian
HS 578T breast = system: HS 578T breast
BT-549 breast = system: BT-549 breast
MDA-MB-435 melanoma = system: MDA-MB-435 melanoma
SW-620 colon = system: SW-620 colon

With `C#C[C@]1(O)CC[C@H]2[C@@H]3CC=C4c5sc(Nc6cc(C)cc(C)n6)nc5CC[C@]4(C)[C@H]3CC[C@@]21C` the growth (786-0 renal) was -52.2% (active), the growth (MALME-3M melanoma) was -39.8% (active) and the growth (MDA-MB-231 breast) was -44.9% (active). The growth (SF-268 CNS) was 7.69% (active), the growth (SF-295 CNS) was -75.3% (active) and the growth (UACC-257 melanoma) was -49.4% (active). For the same compound, the growth (SK-MEL-28 melanoma) was -56.8% (active), the growth (EKVX NSCLC) was -14% (active) and the growth (UO-31 renal) was -65.9% (active). The growth (TK-10 renal) was 4.66% (active), the growth (ACHN renal) was 7.43% (active) and the growth (CAKI-1 renal) was -27.6% (active). For the same compound, the growth (A498 renal) was -73.5% (active), the growth (OVCAR-8 ovarian) was 4.44% (active) and the growth (OVCAR-5 ovarian) was -21.9% (active). The growth (OVCAR-3 ovarian) was -3.49% (active), the growth (HS 578T breast) was -20.5% (active) and the growth (BT-549 breast) was -50.4% (active). The growth (MDA-MB-435 melanoma) was -6.28% (active) and the growth (SW-620 colon) was -86.9% (active).
In the case of `COc1ccc(Cc2nn(CC(=O)N/N=C/c3ccc(Br)cc3)c(=O)c3c(C)noc23)cc1`, the growth (786-0 renal) is reported as -53.2% (active), the growth (MALME-3M melanoma) is reported as -8.55% (active) and the growth (MDA-MB-231 breast) is reported as 21.1%. The growth (SF-268 CNS) was 37.3%, the growth (SF-295 CNS) was -4.74% (active) and the growth (UACC-257 melanoma) was 72.2%. The growth (SK-MEL-28 melanoma) was 70.2%, the growth (EKVX NSCLC) was 55.1% and the growth (UO-31 renal) was -15.7% (active). The growth (TK-10 renal) was -0.687% (active), the growth (ACHN renal) was 5.6% (active) and the growth (CAKI-1 renal) was 21.4%. The growth (A498 renal) was 21.3%, the growth (OVCAR-8 ovarian) was 33.9% and the growth (OVCAR-5 ovarian) was 59%. For the same compound, the growth (OVCAR-3 ovarian) was 28.5%, the growth (HS 578T breast) was 2% (active) and the growth (BT-549 breast) was 50%. It also gave a growth (MDA-MB-435 melanoma) of 54.1% and a growth (SW-620 colon) of 48.8%.
Compound `CCOC(=O)C1=C(N)N(c2ccc(C)cc2)C2=C(C(=O)CC(C)(C)C2)C1c1ccccc1Br` (stereo not given) has a growth (786-0 renal) of 83.9%, a growth (MALME-3M melanoma) of 109% and a growth (MDA-MB-231 breast) of 93.4%. It also gave a growth (SF-268 CNS) of 99.3%, a growth (SF-295 CNS) of 90.5% and a growth (UACC-257 melanoma) of 84.1%. The growth (SK-MEL-28 melanoma) was 93.7%, the growth (EKVX NSCLC) was 91% and the growth (UO-31 renal) was 76%. For the same compound, the growth (TK-10 renal) was 110%, the growth (ACHN renal) was 85.9% and the growth (CAKI-1 renal) was 69.8%. It also gave a growth (A498 renal) of 108%, a growth (OVCAR-8 ovarian) of 90.1% and a growth (OVCAR-5 ovarian) of 97.5%. For the same compound, the growth (OVCAR-3 ovarian) was 84.9%, the growth (HS 578T breast) was 99.5% and the growth (BT-549 breast) was 93.9%. It also gave a growth (MDA-MB-435 melanoma) of 82.6% and a growth (SW-620 colon) of 46%.
`Cc1ccc(-c2nc(C#N)c(S(=O)(=O)N3CCN(S(C)(=O)=O)CC3)o2)cc1` was tested, and the growth (786-0 renal) was -76.2% (active), the growth (MALME-3M melanoma) was -76.8% (active) and the growth (MDA-MB-231 breast) was 77.6%. For the same compound, the growth (SF-268 CNS) was 88.5%, the growth (SF-295 CNS) was 155% and the growth (UACC-257 melanoma) was 57.7%. It also gave a growth (SK-MEL-28 melanoma) of 34.3%, a growth (EKVX NSCLC) of 101% and a growth (UO-31 renal) of 26.7%. For the same compound, the growth (TK-10 renal) was 97%, the growth (ACHN renal) was -97.9% (active) and the growth (CAKI-1 renal) was 72%. The growth (A498 renal) was 132%, the growth (OVCAR-8 ovarian) was 25.5% and the growth (OVCAR-5 ovarian) was 76.9%. The growth (OVCAR-3 ovarian) was -22% (active), the growth (HS 578T breast) was 100% and the growth (BT-549 breast) was 58%. For the same compound, the growth (MDA-MB-435 melanoma) was 57.9% and the growth (SW-620 colon) was -71.8% (active).
In the case of `C#C[C@]1(O)CC[C@H]2[C@@H]3CC=C4c5sc(Nc6ccc(N(C)C)cc6)nc5CC[C@]4(C)[C@H]3CC[C@@]21C`, the growth (786-0 renal) is reported as -54.6% (active), the growth (MALME-3M melanoma) is reported as -44.7% (active) and the growth (MDA-MB-231 breast) is reported as -10.7% (active). The growth (SF-268 CNS) was 11.7%, the growth (SF-295 CNS) was -58.7% (active) and the growth (UACC-257 melanoma) was 45.9%. For the same compound, the growth (SK-MEL-28 melanoma) was -21.6% (active), the growth (EKVX NSCLC) was 24.7% and the growth (UO-31 renal) was -45% (active). For the same compound, the growth (TK-10 renal) was 42.3%, the growth (ACHN renal) was -4.47% (active) and the growth (CAKI-1 renal) was 2.6% (active). For the same compound, the growth (A498 renal) was -42.4% (active), the growth (OVCAR-8 ovarian) was 0.0481% (active) and the growth (OVCAR-5 ovarian) was 21.7%. The growth (OVCAR-3 ovarian) was 2.6% (active), the growth (HS 578T breast) was -7.74% (active) and the growth (BT-549 breast) was -58.8% (active). For the same compound, the growth (MDA-MB-435 melanoma) was 5.17% (active) and the growth (SW-620 colon) was 4.36% (active).
Compound `O=C1S/C(=C\c2ccc([N+](=O)[O-])cc2)C(=O)N1CCN1CCCCC1` has a growth (786-0 renal) of 105%, a growth (MALME-3M melanoma) of 118% and a growth (MDA-MB-231 breast) of 102%. The growth (SF-268 CNS) was 112%, the growth (SF-295 CNS) was 111% and the growth (UACC-257 melanoma) was 112%. For the same compound, the growth (SK-MEL-28 melanoma) was 109%, the growth (EKVX NSCLC) was 104% and the growth (UO-31 renal) was 102%. For the same compound, the growth (TK-10 renal) was 106%, the growth (ACHN renal) was 103% and the growth (CAKI-1 renal) was 102%. The growth (A498 renal) was 126%, the growth (OVCAR-8 ovarian) was 105% and the growth (OVCAR-5 ovarian) was 114%. The growth (OVCAR-3 ovarian) was 116%, the growth (HS 578T breast) was 115% and the growth (BT-549 breast) was 118%. It also gave a growth (MDA-MB-435 melanoma) of 102% and a growth (SW-620 colon) of 113%.
With `COc1cc(Nc2nc(O)c(/C=C3\C=Nc4ccccc43)s2)cc(OC)c1OC` the growth (786-0 renal) was -73.1% (active), the growth (MALME-3M melanoma) was -30.1% (active) and the growth (MDA-MB-231 breast) was -40.7% (active). For the same compound, the growth (SF-268 CNS) was -38.2% (active), the growth (SF-295 CNS) was -73.4% (active) and the growth (UACC-257 melanoma) was 4.51% (active). For the same compound, the growth (SK-MEL-28 melanoma) was -34.5% (active), the growth (EKVX NSCLC) was -41.8% (active) and the growth (UO-31 renal) was -48.9% (active). The growth (TK-10 renal) was -35% (active), the growth (ACHN renal) was -2.09% (active) and the growth (CAKI-1 renal) was -69.3% (active). The growth (A498 renal) was -76.1% (active), the growth (OVCAR-8 ovarian) was -49.8% (active) and the growth (OVCAR-5 ovarian) was -52.5% (active). For the same compound, the growth (OVCAR-3 ovarian) was -77% (active), the growth (HS 578T breast) was -20.2% (active) and the growth (BT-549 breast) was -41.4% (active). The growth (MDA-MB-435 melanoma) was -77.1% (active) and the growth (SW-620 colon) was -52.1% (active).
